# Source: PubChem
# Shown are actives, neighbours in structure and some others; about 12% of the full set was active somewhere.
# PLK1 PBD inh: inhibitors of human PLK1 polo-box domain binding; P53350; Plk1 PBD binding of FITC phosphopeptide, fluorescence polarization; Potency, µM, for inactives: max response, negative = inhibition, most hits filed as inhibitors; 360,000 tested, 2.8% active; AID 720504; note: potency is the fitted concentration of half-maximal effect; series mostly up to about 57 µM; % is set by controls: 0 for no effect and ±100 for the full control effect; nearly all actives have a fitted effect of over 65% in size
# BAZ2B block: BAZ2B (human) inhibition; Potency, µM (top dose mostly 114 µM), without a hit: at the top dose activity change, negative = inhibition, most hits filed as inhibitors; AID 504333; AlphaScreen BAZ2B-H3K14Ac peptide displacement; 360,000 tested, 4.4% active; note: potency is the fitted concentration of half-maximal effect; % is set by controls: 0 for no effect and ±100 for the full control effect; nearly all actives have a fitted effect of over 60% in size
# Target sequence (Q9UIF8 whole entry, looked up): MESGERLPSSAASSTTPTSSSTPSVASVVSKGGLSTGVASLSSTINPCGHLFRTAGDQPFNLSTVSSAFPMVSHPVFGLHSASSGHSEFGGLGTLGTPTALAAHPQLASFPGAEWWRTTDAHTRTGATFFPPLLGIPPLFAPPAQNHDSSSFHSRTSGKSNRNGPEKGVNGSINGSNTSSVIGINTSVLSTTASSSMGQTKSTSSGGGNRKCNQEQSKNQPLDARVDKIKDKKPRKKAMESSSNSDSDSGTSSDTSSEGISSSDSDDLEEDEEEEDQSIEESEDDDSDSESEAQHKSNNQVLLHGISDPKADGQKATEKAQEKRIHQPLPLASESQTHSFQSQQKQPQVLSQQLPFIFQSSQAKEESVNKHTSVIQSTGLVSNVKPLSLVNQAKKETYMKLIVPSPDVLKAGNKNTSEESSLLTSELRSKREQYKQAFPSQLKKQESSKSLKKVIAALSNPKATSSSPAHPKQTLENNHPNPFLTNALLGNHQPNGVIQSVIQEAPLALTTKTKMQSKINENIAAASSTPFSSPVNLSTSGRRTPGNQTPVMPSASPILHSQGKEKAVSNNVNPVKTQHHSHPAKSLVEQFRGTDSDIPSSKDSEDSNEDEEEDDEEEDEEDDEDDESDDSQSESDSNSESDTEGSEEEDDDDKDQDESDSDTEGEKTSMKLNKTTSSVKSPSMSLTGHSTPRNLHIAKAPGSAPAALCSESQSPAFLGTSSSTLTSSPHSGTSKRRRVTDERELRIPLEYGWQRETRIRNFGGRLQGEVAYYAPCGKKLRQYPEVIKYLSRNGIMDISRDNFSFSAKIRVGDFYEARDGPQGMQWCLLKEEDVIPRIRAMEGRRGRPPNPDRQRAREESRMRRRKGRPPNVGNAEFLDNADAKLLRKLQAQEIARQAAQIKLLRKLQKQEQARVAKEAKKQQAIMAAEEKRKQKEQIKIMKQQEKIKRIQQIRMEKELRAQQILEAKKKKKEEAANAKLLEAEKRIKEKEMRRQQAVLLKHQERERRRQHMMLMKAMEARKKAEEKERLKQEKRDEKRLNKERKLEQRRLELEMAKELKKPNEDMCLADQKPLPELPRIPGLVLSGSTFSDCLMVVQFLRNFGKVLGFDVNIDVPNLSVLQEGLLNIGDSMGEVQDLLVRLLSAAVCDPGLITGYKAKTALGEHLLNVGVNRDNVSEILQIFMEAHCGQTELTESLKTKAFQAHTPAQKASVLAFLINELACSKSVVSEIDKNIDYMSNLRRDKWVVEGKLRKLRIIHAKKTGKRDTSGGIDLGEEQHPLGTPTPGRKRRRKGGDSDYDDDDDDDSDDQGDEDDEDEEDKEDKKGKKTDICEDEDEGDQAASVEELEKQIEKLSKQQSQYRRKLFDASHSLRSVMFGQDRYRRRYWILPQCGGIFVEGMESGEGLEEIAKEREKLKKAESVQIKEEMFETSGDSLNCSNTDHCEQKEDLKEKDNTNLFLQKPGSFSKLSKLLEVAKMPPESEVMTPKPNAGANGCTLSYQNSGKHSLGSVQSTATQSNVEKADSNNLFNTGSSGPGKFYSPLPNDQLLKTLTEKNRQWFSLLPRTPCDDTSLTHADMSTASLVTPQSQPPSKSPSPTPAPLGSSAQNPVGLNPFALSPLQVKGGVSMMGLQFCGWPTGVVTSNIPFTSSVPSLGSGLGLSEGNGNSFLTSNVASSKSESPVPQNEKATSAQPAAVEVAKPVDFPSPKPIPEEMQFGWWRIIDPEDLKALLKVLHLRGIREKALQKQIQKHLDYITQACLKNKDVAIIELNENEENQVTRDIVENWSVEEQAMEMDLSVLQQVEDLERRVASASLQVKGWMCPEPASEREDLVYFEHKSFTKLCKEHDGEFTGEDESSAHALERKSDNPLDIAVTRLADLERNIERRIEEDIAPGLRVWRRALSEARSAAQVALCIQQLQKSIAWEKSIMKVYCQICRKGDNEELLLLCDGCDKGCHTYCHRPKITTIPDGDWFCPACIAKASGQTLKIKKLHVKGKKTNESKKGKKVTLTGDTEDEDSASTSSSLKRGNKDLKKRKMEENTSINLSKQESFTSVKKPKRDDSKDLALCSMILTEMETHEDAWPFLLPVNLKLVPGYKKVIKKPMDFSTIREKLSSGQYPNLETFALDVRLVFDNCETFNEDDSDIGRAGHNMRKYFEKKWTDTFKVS
#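 Inhibition is scored as reduced AlphaScreen emission. The BAZ2B/b-H3(5-23)K14Ac complex (50 nM each) in PBS pH 7.4, 0.01% Tween-20 meets compound (up to 110 uM) for 30 min at RT before bead addition.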
# PI5P4K alpha inh: PI5P4K alpha (human) kinase inhibition; P48426; PI5P4Kalpha enzyme, ADP-Glo luminescence, 60 min; stronger effect = lower value; max response, %; 330,000 tested, 1.2% active; AID 652105; active = max response of -50% or lower; inconclusive = between -30% and -50%; inactive = -30% or higher; note: value at the top dose of about 77 µM; % is set by controls: 0 for no effect and ±100 for the full control effect
#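 Luminescence from ADP-Glo served as readout of PI5P4Kalpha activity in a qHTS format. Reaction: enzyme, substrate, compound, ATP at 5 microM final, 60 min at RT.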
# HP1b binding inh: inhibitors of HP1-beta chromodomain binding to methylated histone tails; Potency, µM (doses to about 114 µM), for inactives: at the top dose activity change, negative = inhibition, hits mostly inhibitors; 390,000 tested, 0.56% active; AlphaScreen HP1-beta / biotin-H3K9me3 peptide binding; AID 540317; note: potency is the fitted concentration of half-maximal effect; nearly all actives have a fitted effect of over 70% in size
#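 Compound inhibition of the preformed complex between 50 nM HP1-beta and 50 nM biotinylated H3K9me3 peptide was read by AlphaScreen. Buffer was PBS pH 7.4 with 0.01% Tween-20. Incubations ran 30 min at room temperature, with 10 ug/mL donor/acceptor beads.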
# G9a inh: G9a (human) methyltransferase inhibition | AID 504332 | Potency, µM (series often up to 102 µM), for inactives: top-dose activity, negative = inhibition, most hits filed as inhibitors | 350,000 tested, 8.8% active | Q96KQ7 | G9a H3K9 monomethylation, AlphaScreen, 2 h; note: potency is the fitted concentration of half-maximal effect; % is set by controls: 0 for no effect and ±100 for the full control effect; nearly all actives have a fitted effect of over 75% in size
#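 Methyltransferase reactions run at room temperature for 2 h (20 nM enzyme, 500 nM biotin-H3K9 peptide, 20 uM SAM) after a 15 min compound preincubation; product detected by AlphaScreen beads and anti-H3K9me1 antibody.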
# JMJD2A Tudor inh: inhibitors of human JMJD2A Tudor domain. AlphaScreen JMJD2A-Tudor / H3K4me3 peptide binding. Potency, µM (top dose mostly 114 µM), inactives show at the highest dose activity change, negative = inhibition, actives largely listed as inhibitors. 390,000 tested, 4.4% active. AID 504339; note: potency is the fitted concentration of half-maximal effect; % is set by controls: 0 for no effect and ±100 for the full control effect; nearly all actives have a fitted effect of over 50% in size
# * hit, by the source's call; ? = inconclusive; nt = no result shown; ! = not confirmed by another sample; [ ] = remark or other dose. Unless noted, calls come from the whole dose curve; as a rule, active = well fitted curve in the direction sought with a large enough effect; inconclusive = small, poorly fitted or top-dose-only effect, or another doubt; inactive = no such curve, though single readings can be large; an effect the other way counts as inactive or inconclusive.
SMILES,PLK1 PBD inh,BAZ2B block,PI5P4K alpha inh,HP1b binding inh,G9a inh,JMJD2A Tudor inh
Cc1ccccc1NC(=O)C1C2CCC(O2)C1C(=O)O (configuration not stated),2%,11%,-4,12%,-7%[59 µM],12%
CCOc1cc(N2CCOCC2)c(OCC)cc1NC(=O)c1c(-c2ccccc2Cl)noc1C,12%,40µM*,5,?,35µM*,45µM*
Cc1ccc(/C=C2\SC(N3CCCCC3)=NC2=O)cc1,24µM*,2%,-10,-18%,15%,?
COc1cccc(N2CCN(C(=O)c3cc4cc(Cl)ccc4[nH]3)CC2)c1,-5%,-37%,1,-3%,71µM*,?
O=C(NC(NC(=S)Nc1ccccc1C(=O)O)C(Cl)(Cl)Cl)c1ccccc1 (configuration not stated),6µM*,?,-58*,?,25µM*,50µM*
COc1ccc(NC(=S)NCCCN2CCCC2)cc1Cl,19µM*,?,-11,2%,18µM*,-3%
Cc1nc(N)nc(C)c1Cc1ccccc1,-12%,17%,-1,67%,13%,-4%
Cc1ccc(S(=O)(=O)N2CCN(C(=O)C(Cc3ccccc3)NC(=O)c3ccccc3)CC2)cc1 (configuration not stated),-11%,0%,-7,-2%,-1%[59 µM],?
O=C(Nc1ccccc1N1CCCC1)c1ccc(Cl)cc1Cl,-6%,6%,3,24%,-7%,-29%
CC1=NN(C(C#N)c2ccc([N+](=O)[O-])cc2)C(C)(C)C1 (configuration not stated),3%,-36%,5,-20%,?,22µM*
Cn1c(CNc2nc(-c3ccccc3)cs2)nnc1SCC(=O)OC1CCCCC1,-28%,?,1,?,?,-15%[57.1 µM]
Cc1occc1C(=O)NCc1ccccc1,-1%,-16%,-7,39%,10%[0.0925 µM],-10%
CN(C)CCOc1ccc(-c2c(-c3ccccc3)sc3ccccc23)cc1,-10%,nt,18,?,nt,40µM*
OC[C@H]1O[C@H](n2cnc3c(N[C@H]4CCC[C@@H]4O)ncnc32)[C@H](O)[C@@H]1O,nt,nt,nt,nt,39%[59 µM],nt
CCOc1cc(C2C(C(=O)c3ccco3)=C(O)C(=O)N2CC2CCCO2)ccc1O (configuration not stated),1%,-20%,-6,0%,45µM*,-16%
Cc1ccc(S(=O)(=O)NC(=O)c2cccc(N(C)C)c2)cc1,-10%,nt,1,30%,nt,-17%
CC(=O)N1c2ccccc2C2(O)N=C(C)SC12 (configuration not stated),5.3µM*,?,?,?,1.4µM*,5.6µM*
CC(=O)C1=C(O)C(=O)N(c2ccc(O)cc2)C1c1ccccc1[N+](=O)[O-] (configuration not stated),-20%,-28%,-19,-3%,14µM*,-7%
Cc1c(C(c2ccc(N(C)C)cc2)c2c(C)n(C)n(-c3ccccc3)c2=O)c(=O)n(-c2ccccc2)n1C,-19%,?,-17,?,50µM*,-27%
CCOCCCNC(=S)NCCCNc1nc2c(C)c(C)ccc2cc1C#N,-21%,-3%,22,26%,56µM*,-9%
Cc1cccc(NC(=O)C2CCC(CNS(=O)(=O)c3ccc(Br)s3)CC2)c1 (configuration not stated),nt,2%,nt,11%,-7%[59 µM],-12%
Cc1ccc(NC(=O)c2cc(N3C(=O)CCC3=O)ccc2N2CCOCC2)cc1,-3%,-16%,5,39%,-3%,-11%
CC(C)c1ccc(-c2c(C#N)c(N)nc3c2CCCCC3)cc1,-5%,4%,12,42%,1.8µM*,-17%
Oc1ccc(NC(=S)Nc2ccc(O)cc2)cc1,-14%,-8%,-5,31%,50µM*,-19%
COC(=O)c1ccc(N2NC(=O)/C(=C/c3cc(OC)c(OC)c(OC)c3)C2=O)cc1,8.4µM*,-30%,-11,19%,-12%[2.33 µM],-10%
SMILES,PLK1 PBD inh,BAZ2B block,PI5P4K alpha inh,HP1b binding inh,G9a inh,JMJD2A Tudor inh
Cc1cccn2c(=O)c(C=O)c(N3CCC4(CC3)OCCO4)nc12,-6%,-16%,6,10%,2%,-15%
O=C(CCc1ccccc1)Nc1ccc(N2CCCCC2)cc1,-4%,-22%,-1,30%,8.9µM*,-15%[57.1 µM]
Cc1ccc(-n2c(SCc3ccc(C(=O)O)cc3)nnc2-c2ccncc2)cc1,-16%,0%,-18,14%,nt,-2%
CS(=O)(=O)c1cccc(S(=O)(=O)N2CCCCCC2)c1,-6%,1%,5,22%,41%,-10%
O=C(O)c1ccc(-c2ccccc2)[nH]c1=O,24µM*,-33%,?,5%,56µM*,-17%[11.4 µM]
CCCCC(NC(=O)Cc1c(C)c2cc3c(C)c(C)oc3c(C)c2oc1=O)C(=O)O (configuration not stated),-19%,-2%,9,23%,7%,-7%
Cc1ccc(-c2cc(-c3ccccc3)no2)cc1,-1%,1%,-8,68%,14%[2.33 µM],2%
CCOC(=O)/C(=C\c1ccccc1)C(=O)CCN1CCOCC1,6.7µM*,nt,9,-21%,nt,-22%
COc1ccccc1C(=O)NCC(c1ccco1)N1CCc2ccccc21 (configuration not stated),-7%,50µM*,-7,5%,50µM*,?
S=C(NCCc1ccccc1)N1CCN(C(=S)NCCc2ccccc2)CC1,-10%,13%,-3,13%,-2%,1%
CN(Cc1ccccc1)C(=S)NC(=O)c1ccc(-c2ccccc2)cc1,-7%,-24%,4,42%,83%[59 µM],3%
CN(CCOc1ccc(F)cc1)Cc1ccccc1,-8%,50µM*,-12,?,10µM*,0.79µM*
CCOc1ccc(C(=O)NCC(=O)Nc2ccc3c(c2)OCO3)cc1OCC,5%,-15%,-2,-9%,50µM*,?
Fc1ccccc1N1CCN(c2nnc(C(F)(F)F)c3nnn(Cc4ccccc4)c23)CC1,nt,4%,nt,41%,9%[59 µM],6%
CCc1nc2ccc(C(=O)N3CCCC(C(N)=O)C3)cn2c1N(C)Cc1ccc(OC)cc1 (configuration not stated),3%,nt,-2,nt,nt,nt
CS(=O)(=O)N(CC(=O)N1CCN(c2ccccc2)CC1)C1CCCCC1,27µM*,8%,0,-15%,14%[59 µM],50µM*
CC(C)Oc1ccc(S(=O)(=O)N2CCOCC2)cc1NC(=O)CC1OC(=O)c2ccccc21 (configuration not stated),-1%,-3%,1,16%,16µM*,-11%
CC(Sc1ccc([N+](=O)[O-])cn1)C(=O)Nc1nccs1 (configuration not stated),?,-28%,?,19%,7.9µM*,-20%
NC1(C(=O)O)C[C@H](C(=O)O)[C@H](C(=O)O)C1 (some centres not stated),nt,nt,nt,nt,26%[59 µM],nt
COc1ccccc1CNC(=O)c1ccc2c(=O)n3c(nc2c1)CCCCC3,-13%,-17%,0,61%,-3%,-12%
COc1ccc(CNc2ncnc3ccc(-c4ccc(N(C)C)cc4)cc23)c(OC)c1,nt,nt,nt,nt,-1%[0.501 µM],nt
CC(=O)CNc1ccc(S(=O)(=O)N/N=C/c2ccccc2)cc1,?,-16%,10,54%,6.3µM*,-4%
